Bioassay records: PubChem, National Center for Advancing Translational Sciences (NCATS)
Shown are actives, neighbours in structure and some others; about 0.97% of the full set was active somewhere.
CCT modulator = cytosolic chaperonin activity modulation | purified chaperonin ATPase assay, HTRF ADP detection, 30 min | activity change, % (test concentration not listed), hits read low | 0.3% of 360,000 active | AID 651819; in the data active = activity change below about -30%
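ATPase activity: ADP formed was measured by HTRF Transcreener (665/615 nm ratio) after 30 min at 37 deg C with 10 uM ATP. Compounds screened at one 76 uM concentration against 40 or 20 nM TRiC in Tris pH 7.4/KCl/MgCl2/DTT buffer.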
uPA generation = blocks generation of uPA at the cell surface; cell surface uPA generation assay, qHTS; Potency, µM (top dose mostly 38.3 µM), hits mostly inhibitors; 0.31% of 330,000 active; AID 540303; active = well fitted inhibition curve with a large enough effect; inconclusive = small, poorly fitted or top-dose-only effect; inactive = no such curve, though single readings can be large or run the other way; tested in mouse RAW 264.7 cells; note: nearly all actives have a fitted effect of over 55% in size
Mm-Cpn inhibitor = M. maripaludis TRiC chaperonin inhibition; AID 504842; 0.031% of 330,000 active; Potency, µM (titrated, usually from 76.9 µM), actives largely listed as inhibitors; purified Mm-Cpn ATPase, ADP Transcreener TR-FRET; note: nearly all actives have a fitted effect of over 80% in size
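Inhibition of chaperonin ATP hydrolysis is measured as reduced ADP production, detected by competitive TR-FRET in which signal falls with ADP. Final enzyme 25 nM and ATP 10 uM, reacted 30 min at 37°C.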
Epigenetic reg = regulators of epigenetic silencing causing reporter derepression in mouse cells; AID 1865; Potency, µM (top dose mostly 53.9 µM), actives largely listed as activators; 0.2% of 280,000 active; murine LDR cells, GFP reporter derepression, 30 h; note: nearly all actives have a fitted effect of over 60% in size
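Derepression of a silenced CMV-GFP reporter in murine LDR cells is scored by enumerating GFP-positive cells with a laser-scanning microplate cytometer after 30 hours of treatment at 37 C.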
pAkt inh = blocks phosphorylation of Akt; Neuro2A IGF-stimulated pAkt S473 HTRF, 20 min; active compounds read low; activity change, % for hits at 50 µM; 0.32% of 360,000 active; AID 651550; in the data active = activity change below about -80%; inconclusive = mostly about -51% to -80%
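Neuro2A cells in DMEM with 0.5% FBS, overnight at 37 deg C, given compound at single 50 µM final, then IGF (6 nM final) for 20 min at 37 deg C. Lysed; phospho-Akt Ser473 by HTRF after 24 h, 665/615 ratio.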
MBNL1 CUG block = MBNL1-poly(CUG) RNA binding inhibition; 0.036% of 280,000 active; TR-FRET MBNL1-His/biotin-(CUG)12 binding, 665/545 ratio; Q9NR56; Potency, µM (titrated, usually from 57.5 µM), actives largely listed as inhibitors; active = well fitted inhibition curve with a large enough effect in the signal ratio, with a control signal flat, not every such curve was filed as active; inconclusive = small, poorly fitted or top-dose-only effect, or effect the other way, or a change in a side signal; inactive = no such curve, though single readings can be large or run the other way; the % refers to the signal ratio
Target sequence (Q9NR56 whole entry, looked up): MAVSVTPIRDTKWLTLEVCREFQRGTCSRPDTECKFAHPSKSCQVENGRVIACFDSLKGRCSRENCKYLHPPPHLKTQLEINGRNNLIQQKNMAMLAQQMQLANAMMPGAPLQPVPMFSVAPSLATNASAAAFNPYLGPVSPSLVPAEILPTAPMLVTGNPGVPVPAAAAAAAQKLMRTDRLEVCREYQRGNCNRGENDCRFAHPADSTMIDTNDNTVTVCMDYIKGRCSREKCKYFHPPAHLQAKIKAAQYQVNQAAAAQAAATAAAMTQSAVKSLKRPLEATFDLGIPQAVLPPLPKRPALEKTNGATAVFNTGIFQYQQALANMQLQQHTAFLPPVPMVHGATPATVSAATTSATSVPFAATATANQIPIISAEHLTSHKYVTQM
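His-tagged MBNL1 binding to biotinylated (CUG)12 RNA was measured by TR-FRET using terbium anti-His antibody (0.055 ng/ul final) and streptavidin-XL665 (5 nM final). Compounds were titrated 92 nM to 58 uM; 60 min at room temperature.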
Large screens that a line does not name were inactive. Unless noted, calls come from the whole dose curve; as a rule, active = well fitted curve in the direction sought with a large enough effect; inconclusive = small, poorly fitted or top-dose-only effect, or another doubt; inactive = no such curve, though single readings can be large; an effect the other way counts as inactive or inconclusive.

O=S1(=O)c2ccc(Br)cc2N2CC[C@H](C2)N1Cc1ccc(Cl)cc1	uPA generation 3.2µM (no result: Mm-Cpn inhibitor, Epigenetic reg, MBNL1 CUG block)
CC(SC(C)C(=O)NN=Cc1cccc(F)c1)C(=O)NN=Cc1cccc(F)c1 (stereo not given)	none (no result: Mm-Cpn inhibitor, Epigenetic reg, MBNL1 CUG block)
CCCCN(C)CCCNC(=O)c1cn(C)c2ccc(S(=O)(=O)N(C)C3CCCCC3)cc2c1=O	CCT modulator -54 (no result: Epigenetic reg, pAkt inh)
COc1cccc(NC(=O)CN(C)C(=O)CC2CCCC2)c1	CCT modulator -34 (no result: Mm-Cpn inhibitor, Epigenetic reg, MBNL1 CUG block)
N#C/C(C(N)=O)=c1/ccc2c(c1)N1C3=C(CCCC3)CC3CCCCC31N=2 (stereo not given)	CCT modulator -37, MBNL1 CUG block inconclusive
Cc1ccc(-c2nn(CCC(=O)Nc3cccnc3)c(=O)c3ccccc23)cc1	CCT modulator -65 (no result: MBNL1 CUG block)
N#C/C(=C/c1ccc(N2CCCCCC2)o1)c1ccc(F)cc1	none (no result: Mm-Cpn inhibitor, Epigenetic reg, MBNL1 CUG block)
O=C(Cc1cccc2ccccc12)N/N=C/c1ccc(Sc2nc3ccccc3s2)o1	pAkt inh -112%
N#Cc1c(C(F)(F)F)cc(-c2ccc(F)cc2)nc1SCC(=O)Nc1ccccc1	none (no result: CCT modulator, uPA generation, Mm-Cpn inhibitor, pAkt inh, MBNL1 CUG block)
CCN(CC)c1ccc(/C=N/Nc2nc3ccccc3[nH]2)c(O)c1	CCT modulator -31, Epigenetic reg inconclusive
COC(=O)c1sccc1NC(=S)N1CCC(C(N)=O)CC1	none
O=C(c1ccco1)N1CCN(/C(=N/S(=O)(=O)c2cccs2)c2ccccc2Cl)CC1	none
COc1ccc(CNC(=O)CN(C(=O)c2csnn2)c2ccc(C(C)=O)cc2)cc1	CCT modulator -40 (no result: Epigenetic reg)
O=c1cc(-c2ccc(O)c(O)c2)oc2c1ccc1ccccc12	uPA generation 2.5µM (no result: Epigenetic reg, MBNL1 CUG block)
Cc1cc(C)nc(N/C(=N\S(=O)(=O)Cc2ccccc2)Nc2cccc(Cl)c2C)n1	pAkt inh -118%
O=c1c(/C=C(\O)c2ccc(F)cc2)nc2ccccc2n1-c1ccccc1	Epigenetic reg 13µM
CCN1CCN(Cc2ccc(NC(=O)c3ccc(C)c(NC(=O)c4cc(-c5ccc(Br)cc5)n[nH]4)c3)cc2C(F)(F)F)CC1	uPA generation 13µM
O=C(CCC1N=C2c3ccccc3N=C(SCC(=O)NCC3CCCO3)N2C1=O)NCc1ccc(F)cc1 (stereo not given)	CCT modulator -45.8 (no result: Epigenetic reg, pAkt inh)
Cc1cc(=O)oc2cc(N3C(=O)CC(Cc4ccccc4)C3=O)ccc12 (stereo not given)	none
CSC1SCC2C(=O)N(C)C(C(C)C)C(=O)OCC(NC(=O)c3cnc4ccccc4n3)C(=O)NC(C)C(=O)N(C)C1C(=O)N(C)C(C(C)C)C(=O)OCC(NC(=O)c1cnc3ccccc3n1)C(=O)NC(C)C(=O)N2C (stereo not given)	none (no result: Mm-Cpn inhibitor, Epigenetic reg, MBNL1 CUG block)
CCOC(=O)c1nnn(CC(=O)N2N=C(c3cc(C)ccc3C)CC2c2ccc(OC)cc2)c1C(=O)OCC (stereo not given)	none
CCN(CC)c1ccc2cc(C=O)c(=O)oc2c1	MBNL1 CUG block inconclusive (no result: Mm-Cpn inhibitor)
CCN(CC(=O)Nc1ccc(NC(C)=O)cc1)C(=O)c1ccc(NC2CC2)c([N+](=O)[O-])c1	none (no result: Epigenetic reg, MBNL1 CUG block)
CCOCCCn1c(SCC(=O)NC2CCCCC2)nc2ccccc2c1=O	CCT modulator -86 (no result: uPA generation, Mm-Cpn inhibitor, Epigenetic reg, MBNL1 CUG block)
COc1ccc(-n2c(=O)c3c4c(sc3n(Cc3c(F)cccc3Cl)c2=O)CN(C(C)=O)CC4)cc1OC	none (no result: CCT modulator, uPA generation, Mm-Cpn inhibitor, pAkt inh, MBNL1 CUG block)
CCCN1C(=O)C(=O)c2cc(Cl)ccc21	uPA generation 5.6µM (no result: Epigenetic reg, MBNL1 CUG block)
Cc1ccc(CNC(=S)N(C)C)cc1	none
CCCCN(C)CCCNC(=O)c1cn(CC)c2ccc(S(=O)(=O)N3CCc4ccccc4C3)cc2c1=O	CCT modulator -59
COc1ccc(OC)c2sc(NC(=O)CCSc3ccccc3)nc12	none
FC(F)Oc1ccc(NC(=S)NCc2nc3ccccc3[nH]2)cc1	CCT modulator -37
CC(=O)c1ccc(C2C=CC(O)C(CO)O2)cc1 (stereo not given)	none (no result: CCT modulator, uPA generation, Mm-Cpn inhibitor, pAkt inh, MBNL1 CUG block)
Cc1ccc(CSc2nc3ccncc3[nH]2)cc1	none
CC(=O)c1cccc(NS(=O)(=O)c2cccc(C(=O)O)c2)c1	none (no result: CCT modulator, uPA generation, Mm-Cpn inhibitor, pAkt inh, MBNL1 CUG block)
COc1ccc(-c2cccc(-c3cc(=O)oc4cc(OC)c(OC)c(OC)c34)c2)cc1	none (no result: MBNL1 CUG block)
COc1ccc(C(=O)N(CCc2ccccc2)Cc2ccccc2)cc1S(=O)(=O)N1CCOCC1	none (no result: Epigenetic reg, MBNL1 CUG block)
O=c1nccc(NCc2ccco2)[nH]1	pAkt inh -108%
